# Experimental data: PubChem BioAssay (NCATS)
# Records with an inconclusive call do not appear. Entries that show only a call come without a potency. Unmarked numbers belong to inactive results. The source made the active and inactive calls. Unless noted, calls follow the shape of the dose curve; as a rule, active = well fitted curve in the direction sought with a large enough effect; inconclusive = small, poorly fitted or top-dose-only effect, or another doubt; inactive = no such curve, though single readings can be large; an effect the other way counts as inactive or inconclusive.
# Key:
# [1] = P-glycoprotein substrates identified in KB-8-5-11 adenocarcinoma cell line, qHTS therapeutic library screen (AID 1346987); also: nearly all actives have a fitted effect of over 65% in size; also: potency is read from the fitted curve at half-maximal effect
# Procedure, shortened: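 Steps: plate 500 KB-8-5-11 cells/well in DMEM + 10% FCS (colchicine removed); pin compounds in dose-response; incubate 72 h, 37 degree C, 5% CO2; add CellTiter-Glo, 5 min; read luminescence.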
# [2] = NS1 protein of Zika virus - qHTS assay to identify small molecule inhibitors in human HEK 293 cells (AID 1347053); also: series mostly up to about 46 µM; nearly all actives have a fitted effect of over 55% in size
# Procedure, shortened: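 HEK 293; 20 h pre-culture, 37 C/5% CO2; cpd 1 h pre-infection; ZIKV MR766, MOI = 0.5, 24 h, 37 C; TR-FRET NS1 readout (two anti-NS1 Abs); norm. to no-virus vs infected.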
# [3] = Natriuretic polypeptide receptor (hNpr1) antagonism - Pilot counterscreen GloSensor control cell line (AID 1347045; calls by dose curve; also: series mostly up to about 38 µM)
# Procedure, shortened: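 Luminescence was read before and 20 min after adding 50 uM SNP, which stimulates soluble guanylyl cyclase. The HEK293 cells expressing the GloSensor cGMP sensor had been preloaded with 2% reagent for 2 h and treated with compound.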
# [4] = target: Atrial natriuretic peptide receptor 2 (Homo sapiens) (UniProt P20594); test: Natriuretic polypeptide receptor (hNpr2) antagonism - Pilot subtype selectivity assay (AID 1347050; calls by dose curve)
# Sequence of Atrial natriuretic peptide receptor 2 (Homo sapiens) (P20594 whole entry, looked up): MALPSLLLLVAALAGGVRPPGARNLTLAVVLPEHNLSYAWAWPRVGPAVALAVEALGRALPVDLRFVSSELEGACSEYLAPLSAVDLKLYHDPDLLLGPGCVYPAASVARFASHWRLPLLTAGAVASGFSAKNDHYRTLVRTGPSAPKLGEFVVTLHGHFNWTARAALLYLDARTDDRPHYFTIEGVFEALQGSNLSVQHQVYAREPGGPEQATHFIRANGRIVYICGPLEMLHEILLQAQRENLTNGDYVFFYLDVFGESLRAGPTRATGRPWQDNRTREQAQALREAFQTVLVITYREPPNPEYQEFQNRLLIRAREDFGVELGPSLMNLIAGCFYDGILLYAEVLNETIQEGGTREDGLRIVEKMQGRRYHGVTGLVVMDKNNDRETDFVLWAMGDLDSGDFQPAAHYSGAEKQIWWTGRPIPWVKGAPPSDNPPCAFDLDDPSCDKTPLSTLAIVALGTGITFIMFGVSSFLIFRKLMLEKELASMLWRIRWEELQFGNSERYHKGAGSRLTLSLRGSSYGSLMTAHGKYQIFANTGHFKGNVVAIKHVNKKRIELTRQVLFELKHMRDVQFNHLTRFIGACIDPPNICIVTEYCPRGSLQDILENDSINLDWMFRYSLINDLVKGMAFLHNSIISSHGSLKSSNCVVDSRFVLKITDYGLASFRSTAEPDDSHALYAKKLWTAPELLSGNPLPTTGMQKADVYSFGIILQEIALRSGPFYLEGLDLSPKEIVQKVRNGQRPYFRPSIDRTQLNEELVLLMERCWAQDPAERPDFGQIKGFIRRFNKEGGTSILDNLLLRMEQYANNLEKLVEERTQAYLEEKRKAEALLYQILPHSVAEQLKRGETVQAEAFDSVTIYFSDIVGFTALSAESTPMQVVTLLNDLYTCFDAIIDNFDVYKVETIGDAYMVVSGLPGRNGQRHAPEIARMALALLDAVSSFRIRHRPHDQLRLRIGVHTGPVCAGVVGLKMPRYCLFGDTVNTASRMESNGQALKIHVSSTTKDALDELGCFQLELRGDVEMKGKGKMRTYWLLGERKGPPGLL
# Procedure, shortened: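 Pilot selectivity screen against hNpr2: HEK293 cGMP-sensor cells are treated with LOPAC1280 compounds, then with hNppC peptide at 1 nM final. The cGMP-driven luminescence change over 20 min at room temperature is the read-out.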
# [5] = target: T1, Tyrosine-protein phosphatase non-receptor type substrate 1 (Homo sapiens) + Leukocyte surface antigen CD47 (Homo sapiens) (UniProt P78324+Q08722); test: CD47-SIRPalpha protein protein interaction - LANCE assay qHTS validation (AID 1347057; active = well fitted curve in the direction sought with a large enough effect in the signal ratio, with a control signal flat, not every such curve was filed as active; the % refers to the signal ratio; also: series mostly up to about 38 µM)
# T1 sequence (P78324 whole entry, looked up): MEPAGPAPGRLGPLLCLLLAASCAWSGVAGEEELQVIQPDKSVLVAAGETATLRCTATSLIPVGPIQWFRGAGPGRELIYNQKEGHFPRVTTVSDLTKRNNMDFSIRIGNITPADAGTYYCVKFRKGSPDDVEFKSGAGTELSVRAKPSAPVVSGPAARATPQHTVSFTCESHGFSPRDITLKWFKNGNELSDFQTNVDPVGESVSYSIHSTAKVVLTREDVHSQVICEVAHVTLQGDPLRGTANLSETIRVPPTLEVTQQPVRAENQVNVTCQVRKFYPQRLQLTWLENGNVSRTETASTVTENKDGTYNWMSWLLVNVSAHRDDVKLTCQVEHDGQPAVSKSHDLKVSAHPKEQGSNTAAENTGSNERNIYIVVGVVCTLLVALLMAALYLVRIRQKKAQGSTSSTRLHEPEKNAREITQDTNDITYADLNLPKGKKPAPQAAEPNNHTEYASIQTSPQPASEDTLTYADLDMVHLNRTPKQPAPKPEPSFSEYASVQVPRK
# T1 sequence (Q08722 whole entry, looked up): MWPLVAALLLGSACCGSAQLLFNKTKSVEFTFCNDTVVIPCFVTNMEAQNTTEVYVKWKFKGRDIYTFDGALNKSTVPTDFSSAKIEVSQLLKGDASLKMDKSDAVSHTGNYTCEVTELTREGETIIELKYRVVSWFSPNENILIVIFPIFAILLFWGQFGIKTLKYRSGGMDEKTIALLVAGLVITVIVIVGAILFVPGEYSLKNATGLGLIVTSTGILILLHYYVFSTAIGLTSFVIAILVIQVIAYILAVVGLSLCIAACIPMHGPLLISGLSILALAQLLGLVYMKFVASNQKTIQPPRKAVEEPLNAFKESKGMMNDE
# Procedure, shortened: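 First, His-tagged CD47 and Eu-labelled anti-His antibody met the compound for 30 min; next, site-specifically biotinylated SIRPalpha was added for 30 min; finally streptavidin-APC was added before reading the TR-FRET ratio.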
# [6] = target: T1, Tyrosine-protein phosphatase non-receptor type substrate 1 (Homo sapiens) + Leukocyte surface antigen CD47 (Homo sapiens); test: CD47-SIRPalpha protein protein interaction - HTRF assay qHTS validation (AID 1347058; active = well fitted curve in the direction sought with a large enough effect in the signal ratio, not every such curve was filed as active; the % refers to the signal ratio;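 also: recombinant soluble extracellular CD47 with His tag and biotinylated SIRPalpha domains; series mostly up to about 38 µM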)
# Procedure, shortened: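 TR-FRET read (Ch1/Ch2 ratio) of soluble extracellular CD47 and Avi-biotinylated SIRPalpha domains in PBS pH 7.4 with 0.05% IGEPAL; 7-point compound titration. Sequential 30 min room-temperature steps; non-biotinylated SIRPalpha as control inhibitor.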
structure (smiles),measurement,setting,value
COc1ccc2c(c1)C13CCCC[C@@H]1C(C2)N(C)CC3 (stereo not given in full),Potency,[1],inactive
NC1=NC(=O)C(c2ccccc2)O1 (stereo not given),Potency,[1],inactive
same,outcome,[2],inactive
NC(=O)c1cc([N+](=O)[O-])cc([N+](=O)[O-])c1,Potency,[1],inactive
same,outcome,[2],inactive
COc1cccc(C(=O)CCN[C@@H](C)[C@H](O)c2ccccc2)c1,Potency,[1],inactive
same,outcome,[2],inactive
CCCCCCCCCC(=O)O[C@H]1CC[C@H]2[C@@H]3CCC4=CC(=O)CC[C@@H]4[C@H]3CC[C@]12C,Potency,[1],6.51 µM (active)
same,outcome,[2],inactive
COc1c2c(cc3c1OCO3)CCN(C)C2,Potency,[1],inactive
same,outcome,[2],inactive
NC(=O)CS(=O)C(c1ccccc1)c1ccccc1 (stereo not given),Potency,[1],inactive
same,outcome,[2],inactive
NNc1ccccc1,Potency,[1],inactive
same,outcome,[2],inactive
COP(=S)(OC)SCN1C(=O)c2ccccc2C1=O,Potency,[1],inactive
same,outcome,[2],inactive
CCC1(CC)C(=O)C=CNC1=O,Potency,[1],inactive
same,outcome,[2],inactive
COP(=S)(OC)Oc1ccc(S(=O)(=O)N(C)C)cc1,Potency,[1],inactive
same,outcome,[2],inactive
COc1ccc2c3c1O[C@H]1[C@H](O)CC[C@H]4[C@@H](C2)N(C)CC[C@@]341,Potency,[1],inactive
same,outcome,[2],inactive
CCN[C@@H](C)Cc1ccccc1,Potency,[1],inactive
same,outcome,[2],inactive
CN1CC[C@]23c4c5ccc(O)c4O[C@H]2[C@@H](O)CC[C@H]3[C@H]1C5,Potency,[1],inactive
same,outcome,[2],inactive
Clc1ccc(C(c2ccc(Cl)cc2)C(Cl)(Cl)Cl)cc1,Potency,[1],inactive
same,outcome,[2],inactive
CCC1(c2ccccc2)C(=O)N(COC)C(=O)N(COC)C1=O,Potency,[1],inactive
same,outcome,[2],inactive
C=CCC1([C@H](C)CCC)C(=O)NC(=O)NC1=O,Potency,[1],inactive
same,outcome,[2],inactive
CC(C)=CC1C(C(=O)OCN2C(=O)C3=C(CCCC3)C2=O)C1(C)C (stereo not given),Potency,[1],inactive
same,outcome,[2],inactive
CN1CCC(O)(c2ccc(F)cc2)C(C(=O)c2ccc(F)cc2)C1 (stereo not given),Potency,[1],inactive
same,outcome,[2],inactive
CC1(C)C(C=C(Cl)Cl)C1C(=O)OC(C#N)c1cccc(Oc2ccccc2)c1 (stereo not given),Potency,[1],inactive
same,outcome,[2],inactive
C#C[C@]1(O)CC[C@H]2[C@@H]3CCC4=CC(=O)CC[C@]4(C)[C@H]3CC[C@@]21C,Potency,[1],inactive
same,outcome,[2],inactive
O=C(N/N=C/c1ccc([N+](=O)[O-])o1)c1cc([N+](=O)[O-])cc([N+](=O)[O-])c1O,Potency,[1],inactive
same,outcome,[2],inactive
c1ccc2c(c1)sc1ccccc12,Potency,[1],inactive
same,outcome,[2],inactive
CC(C)NC(C)C,Potency,[1],inactive
same,outcome,[2],inactive
CCN[C@@H](C)Cc1cccc(C(F)(F)F)c1,Potency,[1],inactive
same,outcome,[2],inactive
CC(=O)NC1CCSC1=O (stereo not given),Potency,[1],inactive
same,outcome,[2],inactive
CN1CC[C@]23c4c5ccc(O)c4O[C@H]2[C@@H](O)C=C[C@H]3[C@H]1C5,Potency,[1],inactive
same,outcome,[2],inactive
O=[N+]([O-])O[C@H]1CO[C@H]2[C@@H]1OC[C@H]2O[N+](=O)[O-],Potency,[1],inactive
same,outcome,[2],inactive
Nc1ccccc1C(=O)O,Potency,[1],inactive
same,outcome,[2],inactive
CCOC(=O)CC(SP(=S)(OC)OC)C(=O)OCC (stereo not given),Potency,[1],inactive
same,outcome,[2],inactive
COP(=S)(OC)Oc1cc(Cl)c(Cl)cc1Cl,Potency,[1],inactive
same,outcome,[2],inactive
CCN(CC)CCc1c[nH]c2ccccc12,Potency,[1],inactive
same,outcome,[2],inactive
O=C(Nc1ccc(Br)cc1)c1cc(Br)cc(Br)c1O,Potency,[1],4.61 µM (active)
same,outcome,[2],inactive
CC(C)(C)NCC(O)c1cc(Cl)c(N)c(C(F)(F)F)c1 (stereo not given),Potency,[1],inactive
same,outcome,[2],inactive
Nc1ccc([As](=O)(O)O)cc1,Potency,[1],inactive
same,outcome,[2],inactive
O=C1OC(c2ccc(O)c(S(=O)(=O)O)c2)(c2ccc(O)c(S(=O)(=O)O)c2)c2c(Br)c(Br)c(Br)c(Br)c21,Potency,[1],inactive
same,outcome,[2],inactive
Nc1ccccc1,Potency,[1],inactive
same,outcome,[2],inactive
CCCOC(=O)c1cncn1C(C)c1ccccc1 (stereo not given),outcome,[2],inactive
c1ccc(CN2CCNCC2)cc1,Potency,[1],inactive
same,outcome,[2],inactive
COC(=O)C(Cl)C(=O)OC,Potency,[1],inactive
same,outcome,[2],inactive
COP(=S)(OC)Oc1ccc(SC)c(C)c1,Potency,[1],inactive
same,outcome,[2],inactive
O=C(O)c1ccc(=O)[nH]c1,outcome,[2],inactive
CN1C(=O)COc2c(C(=O)NC3CN4CCC3CC4)cc(Cl)cc21 (stereo not given),Potency,[1],inactive
same,outcome,[2],inactive
O=C1c2ccccc2C(=O)c2ccccc21,Potency,[1],inactive
same,outcome,[2],inactive
C[C@]12CC[C@H]3[C@@H](CCC4=CC(=O)CC[C@@H]43)[C@@H]1CC[C@@H]2OC(=O)CCC1CCCCC1,outcome,[2],inactive
C[C@H](N)C(=O)c1ccccc1,Potency,[1],inactive
same,outcome,[2],inactive
COc1cc(CCN)cc(OC)c1OC,Potency,[1],inactive
same,outcome,[2],inactive
C[C@](O)(CS(=O)(=O)c1ccc(F)cc1)C(=O)Nc1ccc(C#N)c(C(F)(F)F)c1,Potency,[1],14.6 µM (active)
same,outcome,[2],inactive
O=C(CCCN1CCC2(CC1)C(=O)NCN2c1ccccc1)c1ccc(F)cc1,outcome,[3],inactive
same,outcome,[4],inactive
same,outcome,[5],inactive
same,outcome,[6],inactive
COC(=O)[C@@H](N)CCCN/C(N)=N/[N+](=O)[O-],Potency,[1],inactive
same,outcome,[2],inactive
O=c1[nH]c2ccccc2n1C1CCNCC1,outcome,[2],inactive
O=C1CN=C(c2ccccc2)c2cc([N+](=O)[O-])ccc2N1,Potency,[1],inactive
same,outcome,[2],inactive
CCN[C@H](C)Cc1cccc(C(F)(F)F)c1,Potency,[1],inactive
same,outcome,[2],inactive
Nc1nc(N)nc(NC2CC2)n1,Potency,[1],inactive
same,outcome,[2],inactive
CNCC(=O)c1ccc(O)c(O)c1,Potency,[1],inactive
same,outcome,[2],inactive
C[C@@H](N)[C@@H](O)c1ccccc1,Potency,[1],inactive
same,outcome,[2],inactive
CC(C)C[C@H](CN)CC(=O)O,Potency,[1],inactive
same,outcome,[2],inactive
CCC(C)(C)c1ccc(O)cc1,Potency,[1],inactive
same,outcome,[2],inactive
CNC(C)(C)Cc1ccccc1,Potency,[1],inactive
same,outcome,[2],inactive
COc1cc(CC(C)N)cc(OC)c1OC (stereo not given),Potency,[1],inactive
same,outcome,[2],inactive
COc1cc(OC)c(OC)cc1C=O,Potency,[1],inactive
same,outcome,[2],inactive
COC1CC(=C(c2cccs2)c2cccs2)C[N+](C)(C)C1 (stereo not given),Potency,[1],inactive
same,outcome,[2],inactive
[N-]=[N+]=CC(=O)OC[C@H](N)C(=O)O,Potency,[1],inactive
same,outcome,[2],inactive
CN1C(=O)NC(=O)C(C)(C2=CCCCC2)C1=O (stereo not given),Potency,[1],inactive
same,outcome,[2],inactive
